This passage reports growth results from PubChem BioAssay (NCI).

About 83,000 compounds went through this panel and 20% of them were active in at least one assay; those are over-represented in the sample as a whole.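 Results are percent growth after 48 hours of single-concentration exposure. 100 means growth as in untreated cells, lower positive values show inhibition; negative values down to -100 show cell death.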 Active and inactive are the calls of the source. How the source made its calls: active means growth percent below 10; inactive means the rest.

The experiment has as its system HL-60(TB) leukemia. Nature of the experiment: NCI-60 one-dose screen, 48 h (100 = growth as untreated, 0 = no growth, -100 = all killed). The settings on record: 10 µM unless noted.
For the molecule `COC(=O)[C@]12CC[C@@H](C)[C@H](C)[C@@H]1C1=CC[C@@H]3[C@@]4(C)C(C=O)=C[C@@](C)(COC(=O)c5ccco5)C4=CC[C@@]3(C)[C@]1(C)CC2`, the growth is -9.45% (active).

Consider `O=C(Nc1ccc(N2CCNCC2)cc1)c1[nH]ncc1Nc1ncnc2sc3c(c12)CCC3`, for which the growth is -49.6% (active).

Consider `O=C(NC(=S)Nc1ccc(Cl)cc1)c1ccccc1`, for which the growth was 60.5% (inactive).
